The panel holds about 83,000 compounds, 20% with a hit somewhere; the sample as a whole holds those more often.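 48-hour exposure, single concentration, 96-well plates; percent growth endpoint where 0 means no net growth. Active: below 10.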 A number with no mark means an inactive call. The source made the active and inactive calls.
Legend:
Experiment in all cases: NCI-60 one-dose screen, 48 h (100 = growth as untreated, 0 = no growth, -100 = all killed)
Settings in all cases: 10 µM unless noted
[1] = test system: NCI-H23 lung
[2] = test system: NCI-H226 lung
[3] = test system: NCI-H322M lung
[4] = test system: HOP-62 NSCLC
[5] = test system: NCI-H460 lung
[6] = test system: NCI-H522 lung
[7] = test system: A549/ATCC NSCLC
[8] = test system: 786-0 renal
[9] = test system: COLO 205 colon
[10] = test system: HOP-92 NSCLC

COC(=O)CCCCN=Cc1c(O)c(O)c(C(C)C)c2cc(C)c(-c3c(C)cc4c(C(C)C)c(O)c(O)c(C=NCCCCC(=O)OC)c4c3O)c(O)c12
growth [1]: 15.6%
growth [2]: 41.4%
growth [3]: 25.4%
growth [4]: 27.3%
growth [5]: 5.03% (active)
growth [6]: -0.222% (active)
growth [7]: 21%
growth [8]: 21.7%
growth [9]: 10.2%

Cc1ccc2nc(SCn3nnc4ccccc4c3=O)[nH]c2c1
growth [1]: 100%
growth [2]: 110%
growth [3]: 135%
growth [4]: 88.9%
growth [5]: 99.5%
growth [6]: 89.5%
growth [7]: 113%
growth [8]: 107%
growth [9]: 75.9%

CC1CCN(C(=O)CSc2nc3sc4c(c3c(=O)[nH]2)CCCC4)CC1
growth [1]: 113%
growth [2]: 100%
growth [3]: 104%
growth [4]: 103%
growth [5]: 120%
growth [6]: 89.9%
growth [7]: 106%
growth [8]: 110%
growth [9]: 112%

CC(C)CCN(CCCNc1c2c(nc3ccccc13)CCCC2)CCC(C)C
growth [2]: 102%
growth [3]: 81.7%
growth [4]: 102%
growth [5]: 91%
growth [10]: 42.4%
growth [6]: 103%
growth [7]: 94.1%
growth [8]: 77.6%

C=C1C(=O)O[C@H]2[C@H](O)[C@@H](C)CCC/C(C)=C/CC[C@@]3(C)O[C@@H]3C[C@@H]12
growth [1]: 95.3%
growth [2]: 80.9%
growth [3]: 81%
growth [4]: 96.3%
growth [5]: 91.4%
growth [6]: -17.3% (active)
growth [7]: 80.7%
growth [8]: 93.7%
growth [9]: 90.7%

CC[C@H](C)[C@H]1NC(=O)[C@@H](N[C@](C)(O)[C@@H](N)CC(C)C)[C@@H](C)OC(=O)[C@H](Cc2ccc(OC)cc2)N(C)C(=O)[C@@H]2CCCN2C(=O)[C@H](CC(C)C)NC(=O)[C@@H](C)C(=O)[C@H](C(C)C)OC(=O)C[C@@H]1O
growth [1]: -29.6% (active)
growth [2]: -11.1% (active)
growth [3]: -22.4% (active)
growth [4]: -31.1% (active)
growth [5]: -11.8% (active)
growth [6]: -37.7% (active)
growth [7]: -22.7% (active)
growth [8]: -25.5% (active)
growth [9]: -65.1% (active)

CC(=O)N1Cc2ccccc2C(C)Cc2cc(Cl)ccc21 (configuration not stated)
growth [1]: 106%
growth [2]: 117%
growth [3]: 97.9%
growth [4]: 102%
growth [5]: 105%
growth [6]: 95.8%
growth [7]: 96.5%
growth [8]: 95.9%
growth [9]: 117%

NC(=O)c1cccc(N2Cc3ccccc3OC3=C2C(=O)c2c(O)ccc(O)c2C3=O)c1
growth [1]: 6.02% (active)
growth [2]: 0.769% (active)
growth [3]: 25.5%
growth [4]: -42% (active)
growth [5]: -27.5% (active)
growth [6]: -73.4% (active)
growth [7]: 24.7%
growth [8]: -80.5% (active)
growth [9]: -82.8% (active)

COc1ccccc1CNCCCN1C(=O)c2ccc3c4c(ccc(c24)C1=O)C(=O)N(CCCNCCCCNCCCCN)C3=O
growth [1]: 6.63% (active)
growth [2]: 27%
growth [3]: -21.5% (active)
growth [4]: 22.2%
growth [5]: 0.275% (active)
growth [6]: -40.8% (active)
growth [7]: -3.81% (active)
growth [8]: 23.3%
growth [9]: -45.4% (active)

COc1ccc(NC(=O)/N=c2\oc3c(OC)cccc3cc2-c2cc3ccccc3[nH]2)cc1
growth [1]: 53.2%
growth [2]: 67.7%
growth [3]: 74%
growth [4]: 22.6%
growth [5]: 49.4%
growth [6]: 76.3%
growth [7]: 55.7%
growth [8]: 10.7%
growth [9]: 97.8%

O=S(=O)(c1ccccc1)n1ccc(-c2ccc3c(c2)CCO3)n1
growth [1]: 78.4%
growth [2]: 64.6%
growth [3]: 91.4%
growth [4]: 98.8%
growth [5]: 87.3%
growth [6]: 61.7%
growth [7]: 78.8%
growth [8]: 90.3%
growth [9]: 96.9%

COc1cc(NC(=O)c2cc3ccccc3nc2Nc2ccc(F)cc2)cc(OC)c1OC
growth [1]: 39.8%
growth [2]: 43%
growth [3]: 65.8%
growth [4]: 83.2%
growth [5]: 40.3%
growth [6]: 49.8%
growth [7]: 42.8%
growth [8]: 53.5%
growth [9]: 38%

FC(F)(F)c1cccc(-n2nnc3cnc(Nc4ccc(N5CCCCC5)cc4)nc32)c1
growth [1]: 66.5%
growth [2]: 92.4%
growth [3]: 90.7%
growth [4]: 98.1%
growth [5]: 12.6%
growth [6]: 2.95% (active)
growth [7]: 20.9%
growth [8]: 25.3%
growth [9]: 77.2%

O=S(=O)(NCCCNc1cc(-c2cn(-c3ccccc3)nc2-c2cccc(O)c2)ccn1)c1ccc(Cl)cc1
growth [1]: 33.1%
growth [2]: 24.8%
growth [3]: 25.2%
growth [4]: 29.1%
growth [5]: 10.9%
growth [6]: 20.2%
growth [7]: 18.8%
growth [8]: -11.8% (active)
growth [9]: -68.5% (active)

Cc1cc2c(C(C)C)c(O)c(O)c(C=NCCCCC(=O)O)c2c(O)c1-c1c(C)cc2c(C(C)C)c(O)c(O)c(C=NCCCCC(=O)O)c2c1O
growth [1]: 33.8%
growth [2]: 85.2%
growth [3]: 46%
growth [4]: 50%
growth [5]: 23.8%
growth [6]: 23.4%
growth [7]: 49.1%
growth [8]: 49.1%
growth [9]: 41.1%

COc1ccc(C(=O)c2cc(OC)c(OC)c(OC)c2)cc1/C=C/C(=O)c1ccc(OC)c(OC)c1
growth [1]: 32.2%
growth [2]: 55.6%
growth [3]: 54.7%
growth [4]: 58.6%
growth [5]: 18.4%
growth [6]: 3.99% (active)
growth [7]: 57.1%
growth [8]: 55.9%
growth [9]: 31.3%

COc1c(NC[C@H]2OC(O)[C@H](O)[C@@H](O)[C@@H]2O)c(=O)c1=O (some centres not stated)
growth [1]: 97%
growth [2]: 98.3%
growth [3]: 98%
growth [4]: 102%
growth [5]: 104%
growth [6]: 114%
growth [7]: 94.2%
growth [8]: 102%
growth [9]: 112%

Cc1cc(C)c(NC(=O)c2sc3nc4c(cc3c2N)CN(Cc2ccccc2)CC4)c(C)c1
growth [1]: 55.2%
growth [2]: 49.5%
growth [3]: 39.3%
growth [4]: 33.7%
growth [5]: 10.8%
growth [6]: 13.5%
growth [7]: 30.3%
growth [8]: 39%

CCCCNc1nnc(-c2cc(-c3cc4ccccc4o3)nn2-c2ccccc2)o1
growth [2]: 86.2%
growth [3]: 87.4%
growth [4]: 110%
growth [5]: 98.7%
growth [10]: 46.4%
growth [6]: 80%
growth [7]: 82%
growth [8]: 93%
growth [9]: 105%

Cc1cccc(-n2c(C)nc3ccc(NC(=O)NCCCl)cc3c2=O)c1
growth [2]: 95.3%
growth [3]: 105%
growth [4]: 96%
growth [5]: 100%
growth [10]: 86%
growth [6]: 98.9%
growth [7]: 101%
growth [8]: 93.5%
growth [9]: 104%

Cc1ccc(S(=O)(=O)OCC(=O)Nc2ccc(C(=O)O)c(O)c2)cc1
growth [2]: 126%
growth [3]: 104%
growth [4]: 100%
growth [5]: 103%
growth [10]: -60.6% (active)
growth [6]: 93.8%
growth [7]: 101%
growth [8]: 108%
growth [9]: 131%

COc1ccc(/C=C/C(=O)c2ccc(B(O)O)cc2)cc1O
growth [2]: 92.5%
growth [3]: 96.3%
growth [4]: 89.8%
growth [5]: 73.2%
growth [10]: 52.4%
growth [6]: 85.6%
growth [7]: 66.3%
growth [8]: 84.9%
growth [9]: 101%

CCC(=O)Oc1cc(/C=C/C(=O)O[C@H]2C[C@H]3CN4CCc5c([nH]c6cc(OC)ccc56)[C@@H]4C[C@@H]3[C@@H](C(=O)OC)[C@@H]2OC)ccc1OC
growth [2]: 67%
growth [3]: 122%
growth [4]: 89%
growth [5]: 93.5%
growth [10]: -1.22% (active)
growth [6]: 84%
growth [7]: 80.5%
growth [8]: 70.3%
growth [9]: 69.5%

c1cncc(CNc2ccccc2-c2nnc(Nc3ccc4c(c3)OCCO4)o2)c1
growth [2]: 7.4% (active)
growth [3]: 49.6%
growth [4]: 32.5%
growth [5]: 4.61% (active)
growth [10]: 136%
growth [6]: -28.3% (active)
growth [7]: 31.8%
growth [8]: 42.4%
growth [9]: -21.9% (active)

COC(=O)c1ccc2nc(-c3cc4ccccc4n3C)n(CCCCOc3cc4c(cc3OC)C(=O)N3CCC[C@H]3C=N4)c2c1
growth [2]: -31.8% (active)
growth [3]: -38.1% (active)
growth [4]: 15.6%
growth [5]: -25.9% (active)
growth [10]: -28.5% (active)
growth [6]: -28.1% (active)
growth [7]: -11.8% (active)
growth [8]: 8.78% (active)
growth [9]: -39.4% (active)

Cc1ccc2c(c1)ncn2-c1ncnc2c1CC(C)c1ccccc1N2C (configuration not stated)
growth [2]: 54.2%
growth [3]: 61.3%
growth [4]: 33.9%
growth [5]: 3.26% (active)
growth [10]: 24%
growth [6]: -22.8% (active)
growth [7]: 23.5%
growth [8]: 24.9%
growth [9]: -33.4% (active)

CCC#CC[C@H]1C/C=C2/C(=O)C=C[C@@H]2C/C=C\CCCC(=O)O1
growth [2]: -26.6% (active)
growth [3]: 45.4%
growth [4]: -3.46% (active)
growth [5]: -38.1% (active)
growth [6]: -29% (active)
growth [7]: 0.732% (active)
growth [8]: -37.9% (active)

CCNc1nc(N2CC(=O)Nc3cc(OC)ccc32)c2ccccc2n1
growth [2]: 50.3%
growth [3]: 36.6%
growth [4]: 25.5%
growth [5]: -5.18% (active)
growth [10]: -2.59% (active)
growth [6]: -8.1% (active)
growth [7]: 20.4%
growth [8]: 12%
growth [9]: -48.4% (active)

NCCSC(c1ccccc1)(c1ccccc1)c1ccccc1
growth [2]: 68.6%
growth [3]: 29.5%
growth [4]: 40.8%
growth [5]: 7.06% (active)
growth [10]: -2.14% (active)
growth [6]: -20.7% (active)
growth [7]: 19.9%
growth [8]: 37.9%
growth [9]: -42.8% (active)

— PubChem BioAssay (NCI)
